Reference: PubChem BioAssay AID1159580 (chemical genetic matrix, 2015)
The whole screen tested about 5,500 compounds, of which about 2,000 (36%) were called active. Not shown: some 18% with an inconclusive outcome. No stated cut-off is given here; in the data, active means normalized growth mostly below about 0.91 (no sharp cut-off); inconclusive means no clear call, values can overlap the other calls; inactive means mostly above about 0.92. The list shows a part of the results.

Test: chemical genetic growth profiling, strain panel (AID 1159580);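 further: tested at 20 µM; growth read once vehicle control cultures reached saturation at 30 °C; 1 = growth at the plate median or of vehicle wells; lower values mean less growth of the strain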
Conditions: growth OD

Measured: normalized growth

C=C1C2CC[C@@]3(C)[C@H](c4ccoc4)OC(=O)C[C@]13O[C@H]1CC(O)C(C)(C)C(CC(=O)OC)[C@@]21C (stereo not given in full)
inactive: S. cerevisiae deletion strains, locus YJL187C, strain SWE1, active compounds read low 0.971 | S. cerevisiae deletion strains, locus YJR043C, strain POL32, active compounds read low 1.01 | S. cerevisiae deletion strains, locus YJR066W, strain TOR1, active compounds read low 0.922 | S. cerevisiae deletion strains, locus YKL009W, strain mrt4, active compounds read low 1 | S. cerevisiae deletion strains, locus YKL068W, active compounds read low 1.01 | S. cerevisiae deletion strains, locus YKL085W, strain MDH1 (second series), active compounds read low 0.999 | S. cerevisiae deletion strains, locus YKL085W, strain MDH1, active compounds read low 0.999 | S. cerevisiae deletion strains, locus YKL160W, strain elf1, active compounds read low 0.984 | S. cerevisiae deletion strains, locus YKL190W, strain CNB1, active compounds read low 0.987 | S. cerevisiae deletion strains, locus YKR001C, strain vps1, active compounds read low 0.999 | S. cerevisiae deletion strains, locus YKR026C, strain gcn3, active compounds read low 0.985 | S. cerevisiae deletion strains, locus YKR091W, strain srl3, active compounds read low 0.965 | S. cerevisiae deletion strains, locus YLL001W, strain dnm1, active compounds read low 0.989 | S. cerevisiae deletion strains, locus YLL026W, active compounds read low 0.974 | S. cerevisiae deletion strains, locus YLL041C, strain sdh2, active compounds read low 0.971 | S. cerevisiae deletion strains, locus YLR027C, strain aat2, active compounds read low 0.99 | S. cerevisiae deletion strains, locus YLR039C, strain RIC1, active compounds read low 0.963 | S. cerevisiae deletion strains, locus YLR058C, strain SHM2, active compounds read low 1 | S. cerevisiae deletion strains, locus YLR102C, strain apc9, active compounds read low 1.01 | S. cerevisiae deletion strains, locus YLR113W, strain HOG1, active compounds read low 0.996 | S. cerevisiae deletion strains, locus YLR221C, strain rsa3, active compounds read low 0.981 | S. cerevisiae deletion strains, locus YLR258W, strain gsy2, active compounds read low 0.977 | S. cerevisiae deletion strains, locus YLR262C, strain YPT6 (second series), active compounds read low 0.925 | S. cerevisiae deletion strains, locus YLR268W, strain sec22, active compounds read low 1.01 | S. cerevisiae deletion strains, locus YLR320W, strain mms22, active compounds read low 0.97 | S. cerevisiae deletion strains, locus YLR342W, strain FKS1 (second series), active compounds read low 1.02 | S. cerevisiae deletion strains, locus YLR342W, strain FKS1, active compounds read low 0.971 | S. cerevisiae deletion strains, locus YLR357W, strain rsc2, active compounds read low 0.998 | S. cerevisiae deletion strains, locus YLR370C, strain arc18, active compounds read low 0.981 | S. cerevisiae deletion strains, locus YLR371W, strain rom2, active compounds read low 1.02 | S. cerevisiae deletion strains, locus YLR384C, strain iki3, active compounds read low 0.964 | S. cerevisiae deletion strains, locus YLR418C, strain cdc73, active compounds read low 0.998 | S. cerevisiae deletion strains, locus YML016C, strain PPZ1, active compounds read low 1.01 | S. cerevisiae deletion strains, locus YML032C, strain rad52, active compounds read low 1.03 | S. cerevisiae deletion strains, locus YML120C, strain ndi1, active compounds read low 0.99 | S. cerevisiae deletion strains, locus YML124C, strain tub3, active compounds read low 1.01 | S. cerevisiae deletion strains, locus YMR058W, strain fet3, active compounds read low 0.97 | S. cerevisiae deletion strains, locus YMR078C, strain ctf18, active compounds read low 1.01 | S. cerevisiae deletion strains, locus YMR125W, strain sto1, active compounds read low 0.972 | S. cerevisiae deletion strains, locus YMR129W, active compounds read low 0.989 | S. cerevisiae deletion strains, locus YMR205C, strain PFK2, active compounds read low 0.962 | S. cerevisiae deletion strains, locus YMR223W, strain ubp8, active compounds read low 1.01 | S. cerevisiae deletion strains, locus YMR231W, strain pep5, active compounds read low 0.971 | S. cerevisiae deletion strains, locus YMR307W, strain GAS1, active compounds read low 1.06 | S. cerevisiae deletion strains, locus YNL067W, strain RPL9B, active compounds read low 1.01 | S. cerevisiae deletion strains, locus YNL071W, strain lat1, active compounds read low 0.974 | S. cerevisiae deletion strains, locus YNL183C, strain NPR1, active compounds read low 0.974 | S. cerevisiae deletion strains, locus YNL209W, strain ssb2, active compounds read low 0.979 | S. cerevisiae deletion strains, locus YNL233W, strain BNI4, active compounds read low 0.972 | S. cerevisiae deletion strains, locus YNL248C, strain rpa49, active compounds read low 0.971 | S. cerevisiae deletion strains, locus YNL250W, strain rad50, active compounds read low 1.02 | S. cerevisiae deletion strains, locus YNL271C, strain bni1, active compounds read low 1.01 | S. cerevisiae deletion strains, locus YNL298W, strain CLA4, active compounds read low 1.01 | S. cerevisiae deletion strains, locus YNL307C, strain MCK1, active compounds read low 1.01 | S. cerevisiae deletion strains, locus YNL322C, strain KRE1 (second series), active compounds read low 0.985 | S. cerevisiae deletion strains, locus YNR049C, strain mso1, active compounds read low 0.969 | S. cerevisiae deletion strains, locus YNR052C, strain pop2, active compounds read low 1.02 | S. cerevisiae deletion strains, locus YOL012C, strain htz1 1.88 | S. cerevisiae deletion strains, locus YOL147C, strain pex11, active compounds read low 1.02 | S. cerevisiae deletion strains, locus YOR001W, strain rrp6, active compounds read low 0.969 | S. cerevisiae deletion strains, locus YOR061W, strain CKA2, active compounds read low 1 | S. cerevisiae deletion strains, locus YOR069W, strain VPS5, active compounds read low 1.01 | S. cerevisiae deletion strains, locus YOR070C, strain gyp1, active compounds read low 0.978 | S. cerevisiae deletion strains, locus YOR080W, strain dia2, active compounds read low 0.979 | S. cerevisiae deletion strains, locus YOR083W, strain WHI5, active compounds read low 0.981 | S. cerevisiae deletion strains, locus YOR106W, strain vam3, active compounds read low 0.955 | S. cerevisiae deletion strains, locus YOR136W, strain idh2, active compounds read low 1.02 | S. cerevisiae deletion strains, locus YOR144C, strain elg1, active compounds read low 1.03 | S. cerevisiae deletion strains, locus YOR184W, strain ser1, active compounds read low 1.01 | S. cerevisiae deletion strains, locus YOR231W, strain MKK1, active compounds read low 0.991 | S. cerevisiae deletion strains, locus YOR265W, strain rbl2, active compounds read low 0.986 | S. cerevisiae deletion strains, locus YOR270C, strain vph1, active compounds read low 0.878 | S. cerevisiae deletion strains, locus YOR290C, strain snf2, active compounds read low 0.987 | S. cerevisiae deletion strains, locus YOR316C, strain cot1, active compounds read low 1.01 | S. cerevisiae deletion strains, locus YPL051W, strain arl3, active compounds read low 0.975 | S. cerevisiae deletion strains, locus YPL078C, strain atp4, active compounds read low 0.981 | S. cerevisiae deletion strains, locus YPL106C, strain sse1, active compounds read low 0.973 | S. cerevisiae deletion strains, locus YPL240C, strain hsp82, active compounds read low 0.98 | S. cerevisiae deletion strains, locus YPL256C, strain CLN2, active compounds read low 0.939 | S. cerevisiae deletion strains, locus YPR119W, strain clb2, active compounds read low 1.02 | S. cerevisiae deletion strains, locus YPR141C, strain kar3, active compounds read low 1.02 | S. cerevisiae deletion strains, locus YPR163C, strain tif3, active compounds read low 1.02 | S. cerevisiae deletion strains, locus YPR167C, strain met16, active compounds read low 1.01 | S. cerevisiae deletion strains, strain wtn01, active compounds read low 1.01 | S. cerevisiae strains, strain wild type, active compounds read low 0.998
